Data reported in PubChem BioAssay (NCATS).
Inconclusive results are not listed. Calls of active or inactive are those of the source. Calls follow the shape of the dose curve; as a rule, active = well fitted inhibition curve with a large enough effect; inconclusive = small, poorly fitted or top-dose-only effect; inactive = flat fitted curve, though single readings scatter.

Assay: P-glycoprotein substrates identified in KB-8-5-11 adenocarcinoma cell line, qHTS therapeutic library screen (AID 1346987); also: nearly all actives have a fitted effect of over 65% in size
Details: KB-8-5-11 (P-gp overexpressing) viability, CellTiter-Glo, 72 h; series mostly up to 44.5 µM
Source text: The ATP-binding cassette transporters P-glycoprotein (P-gp) is known to limit brain penetration of many chemotherapy drugs. […] As such, we developed a high-throughput screen (HTS) to identify substrates of P-gp from a series of chemical libraries including the National Center for Advancing Translational Sciences Pharmaceutical Collection NPC, 2,816 compounds), testing a total of 10,804 compounds, most of which have known mechanisms of action. We used the CellTiter-Glo viability assay to test library compounds against the parental KB-3-1 human cervical adenocarcinoma cell line and the colchicine-selected sub-line KB-8-5-11 that over-expresses P-gp. KB-8-5-11 cells were also tested in the presence of a P-gp inhibitor (tariquidar) to assess reversability of transporter-mediated resistance. Of the tested compounds, a total of 90 P-gp substrates were identified including 55 newly identified P-gp substrates. Substrates were confirmed using an orthogonal killing assay against HEK-293 cells transfected with P-gp. As exemplars, we confirmed that […] (cyclin-dependent kinase inhibitor); AT9283, (Janus kinase 2/3 inhibitor); ispinesib (kinesin spindle protein inhibitor); gedatolisib (PKI-587, phosphoinositide 3-kinase/mammalian target of rampamycin inhibitor); GSK-690693 (AKT inhibitor); and KW-2478 (heat shock protein 90 inhibitor) were substrates , and direct ATPase stimulation was assessed. ABCG2 was also found to confer high levels of resistance to AT9283, GSK-690693 and gedatolisib, while ispinesib, AT7519 and KW-2478 were weaker substrates.
The HeLa derivative cell line, KB-3-1, and its colchicine-selected, P-gp-overexpressing subline, KB-8-5-11 were maintained in DMEM with 10% FCS and Pen/Strep with glutamine at 37 degree C in 5% CO2. For KB-8-5-11 cells, colchicine was added to the medium at a concentration of 100 ng/mL. HEK-293 cells transfected with empty vector (pcDNA) or vector containing human ABCB1 (MDR-19) or ABCG2 (R-5) have been described previously (Robey, Lin, Qiu, Chan & Bates, 2011) and were maintained in EMEM supplemented with 10% FCS, Pen/Strep and glutamine with 2 mg/ml G418 to select for the expression of the transporter. Cultures were confirmed to be free of mycoplasma infection using the MycoAlert Mycoplasma Detection Kit (Lonza, Walkersville, MD). For the screen, assay medium was identical to culture medium except for KB-8-5-11 where colchicine was excluded from the medium.
All cell lines were plated into 1536-well plates at 500 cells/well in 5 uL media. Compounds were then pinned in dose-response using a 1536-head pin tool (Kalypsis, San Diego, CA) and plates were incubated at 37 degree C in 5% CO2 for an additional 72 h. CellTiter-Glo reagent (Promega) was dispensed into the wells, incubated for 5 min and luminescence was read on a ViewLux instrument (Perkin-Elmer). Cytotoxic compounds were defined as those that yielded a curve class of -1.1, -1.2, -2.1, -2.2, -2.3, or -2.4, a maximum response of >50% and an AC50 of < 10 uM. Cherry-picked hits from screening analysis were tested with both the KB pair of cell lines, and the pcDNA (empty vector control) and MDR-19 (P-gp overexpressing) pair were tested, in the absence and presence of tariquidar.

Compound	outcome
CCOC(N)=O	inactive
C/C=C/C(=O)N(CC)c1ccccc1C	inactive
CCN(CC)CC1CCCCN1CC(=O)N1c2ccccc2C(=O)Nc2cccnc21 (stereo not given)	inactive
O=C(/C=C/c1ccccc1)OCc1ccccc1	inactive
CC[N+](CC)(CC(=O)Nc1c(C)cccc1C)Cc1ccccc1	inactive
NC(=O)CC[C@@H](N)C(=O)O	inactive
Cc1cc(=O)[nH]c(=S)[nH]1	inactive
CN(C(=O)c1c(O)c2ccccc2n(C)c1=O)c1ccccc1	inactive
CC(=O)Nc1ccccc1	inactive
CC(=O)N1C[C@H](O)C[C@H]1C(=O)O	inactive
CN1C(C)(C)CCCC1(C)C	inactive
CCOC(=O)OC(C)OC(=O)[C@@H]1N2C(=O)[C@@H](NC(=O)[C@H](N)c3ccccc3)[C@H]2SC1(C)C (stereo not given in full)	inactive
CC(C)C[C@@H](N)C(=O)O	inactive
CCCCCCCC(=O)OCC(COC(=O)CCCCCCC)OC(=O)CCCCCCC	inactive
CC(=O)N(CC(O)CN(C(C)=O)c1c(I)c(C(=O)NCC(O)CO)c(I)c(C(=O)NCC(O)CO)c1I)c1c(I)c(C(=O)NCC(O)CO)c(I)c(C(=O)NCC(O)CO)c1I (stereo not given)	inactive
CCCCCCCCCCC(CO)CCCCCCCC (stereo not given)	inactive
O=C(O)Cc1ccc(CCNS(=O)(=O)c2ccc(Cl)cc2)cc1	inactive
O=C(O)c1ccccc1OP(=O)(O)O	inactive
Cc1cccc(C(=O)O)c1O	inactive
Cc1c(Cn2ccnc2)c2ccccc2n1CCC(=O)O	inactive

Compound	outcome
CCCC(O)C(CC)CO (stereo not given)	inactive
CN1CCN(C(=O)C2CCCCC2)CC1	inactive
CCN(CC)C(=O)c1cccc(C)c1	inactive
CCCCCCCCCCCCCCCCC(C(=O)O)C(O)(CC(=O)O)C(=O)O (stereo not given)	inactive
CCc1nnc(NS(=O)(=O)c2ccc(N)cc2)s1	inactive
CC(=O)NCc1c(I)c(NC(C)=O)c(I)c(C(=O)O)c1I	inactive
Cc1cc(C)c(NC(=O)CN(CC(=O)O)CC(=O)O)c(C)c1Br	inactive
CC(C)NC[C@@H](O)COc1ccc(CC(N)=O)cc1	inactive
Nc1ncnc2c1ncn2[C@@H]1O[C@H](COP(=O)(O)O)[C@@H](O)[C@H]1O	inactive
O=C(NCN1CCOCC1)c1cnccn1	inactive
CC(CSC(=O)c1ccccc1)C(=O)N1C[C@@H](Sc2ccccc2)C[C@H]1C(=O)O (stereo not given in full)	inactive
CC(=O)OCC(=O)[C@@]1(O)CC[C@H]2[C@@H]3CCC4=CC(=O)C=C[C@]4(C)[C@@]3(F)[C@@H](O)C[C@@]21C	inactive
Cc1cccc(C)c1NC(=O)CC12CCCN1CCC2	inactive
NNc1nnc(NN)c2ccccc12	inactive
CC(N)CCCC(C)(C)O (stereo not given)	inactive
COC(=O)c1ccc(O)cc1	inactive
CC(=O)OC[C@H]1O[C@@](COC(C)=O)(O[C@H]2O[C@H](COC(C)=O)[C@@H](OC(C)=O)[C@H](OC(C)=O)[C@H]2OC(C)=O)[C@@H](OC(C)=O)[C@@H]1OC(C)=O	inactive
Nc1ncnc(Nc2ccccc2)n1	inactive
COc1ccccc1OCC(O)CO (stereo not given)	inactive
O=C(O)CCCCC1CCSS1 (stereo not given)	inactive
